This note sets out measurements from PubChem BioAssay (Tox21).

SMILES strings stand for the structures. Unmarked numbers belong to inactive results. Where a call stands in place of a potency, no number is given. Calls of active or inactive are those of the source. The call rests on the fitted dose curve.
Potency means the concentration at half of the fitted maximal effect.

Sequence of Gonadotropin-releasing hormone receptor (Homo sapiens) (P30968 whole entry, looked up): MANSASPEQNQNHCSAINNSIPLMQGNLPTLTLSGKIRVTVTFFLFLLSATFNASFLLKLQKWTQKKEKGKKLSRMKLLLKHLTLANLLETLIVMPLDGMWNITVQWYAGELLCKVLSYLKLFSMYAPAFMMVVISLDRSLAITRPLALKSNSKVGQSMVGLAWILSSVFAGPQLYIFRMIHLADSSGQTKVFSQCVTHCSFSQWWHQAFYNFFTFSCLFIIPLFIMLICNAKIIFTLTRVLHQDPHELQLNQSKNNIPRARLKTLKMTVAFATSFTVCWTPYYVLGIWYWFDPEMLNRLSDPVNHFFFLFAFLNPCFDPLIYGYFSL

This experiment addresses Gonadotropin-releasing hormone receptor (Homo sapiens) (UniProt P30968). The experiment in a line: Human gonadotropin-releasing hormone receptor (GnRHR) small molecule agonists, calcium flux assay in GnRHR-HEK293 cells (AID 1920063). Further: nearly all actives have a fitted effect of over 35% in size. To be noted: calcium flux fluorescence, agonist mode; series mostly up to 57.6 µM; activity change: at the top concentration. The source says:
National Center for Advancing Translational Sciences [NCATS]
Division of Preclinical Innovation [DPI]
U.S. Environmental Protection Agency [EPA]
National Institutes of Environmental Health Sciences [NIEHS]
National Toxicology Program [NTP]
U.S. Food and Drug Administration [FDA]
Gonadotropin-releasing hormone receptor (GnRHR) is a G-protein-coupled receptor (GPCR) and acts (through phospholipase C) to increase intracellular inositol trisphosphate and then release intracellular calcium stores. Cell-based GnRHR-Hek293 calcium influx assay is using HEK293 cells that have been genetically engineered to express the human GnRHR, which activity can be measured by calcium signaling. A compound/drug can activate (agonist) GnRHR that can be monitored by levels of intracellular calcium.
GnRHR-HEK293 cells developed by Codex Corp contain human GnRHR reporter gene, which was stably integrated into HEK 293 cells. The compound activation can be detected by fluorescence intensity via calcium flux assay. This cell line has been used to screen the Tox21 10K compound library to identify GnRHR agonists.
GnRHR-Hek293 cells were dispensed at 1500cells/4uL/well in 1536-well black wall/clear bottom plates using a multidrop dispenser. After the assay plates were incubated at a 37 C/5% CO2 incubator for 18 hours, 4 uL of Calcium Dye Solution was added to each well. The plates were incubated at 37 C for 1 hour. For agonist mode, 23 nL of compounds dissolved in DMSO, positive controls or DMSO only was transferred to the assay plate by a pin tool station. The fluorescence intensity in the plates was measured using FDSS 7000EX kinetic plate reader with a filter set of Ex/Em=480/540 for 3 min at 1 sec intervals. Each test compound was measured at 15 concentrations and in triplicates.
Background: Calcium flux is commonly read through the fluorescence of an indicator in the cells.
Take `CCCCOC(=O)c1ccccc1C(=O)OCCCC`: the Potency entry was “inactive”.

As for `CCOP(=S)(OCC)Oc1nc(Cl)c(Cl)cc1Cl`, the Potency entry was “inactive”. With `N#Cc1ccccc1N`, the “activity change” value was -0.429%. With `Cc1cccc(N)c1N`, the Potency result is “inactive”. Same read-out and setting: under `Nc1cc(Cl)cc(C(=O)O)c1Cl` stands “inactive”. As for `COS(=O)(=O)c1ccc(C)cc1`, the “activity change” value is 1.44%. As for `O=C(Cl)OCCOCCOC(=O)Cl`, the “activity change” value is -0.173%. Turning to `O=P1(NCCCl)OCCCN1CCCl` (stereo not given), the Potency result is “inactive”. `COP(=S)(OC)Oc1ccc(S(=O)(=O)N(C)C)cc1`: the Potency result was “inactive”.

Turning to `CCn1cc[n+](C)c1C`, the Potency entry was “inactive”. The same measure, in the same setting: under `COP(=S)(OC)Oc1ccc(Sc2ccc(OP(=S)(OC)OC)cc2)cc1` stands “inactive”; under `[O-][Cl+2]([O-])O`, “inactive”. For the compound `CCC(C)Cl` (stereo not given), the “activity change” value was 0.99%. On to `CC(C#N)CCC#N` (stereo not given), for which the Potency entry is “inactive”. On to `CCCCCCCCCl`, for which the Potency result is “inactive”.

Regarding `N#CCCCCC#N`, the Potency result was “inactive”. As for `FC(Cl)(Cl)Cl`, the “activity change” value was -0.164%. For `CC(c1ccc(O)cc1)c1ccc(O)cc1`, the Potency result is “inactive”. Same read-out and setting: the entry for `Cc1cc(N=Nc2ccccc2C)ccc1N` is “inactive”.

As to `O=c1n(Cl)c(=O)n(Cl)c(=O)n1Cl`, the Potency result is “inactive”.

With `Oc1cc(Cl)c(Cl)cc1Cl`, the Potency entry was “inactive”. The same measure, in the same setting: the entry for `COc1ccc(N)cc1N` is “inactive”. As to `O=[N+]([O-])c1ccccc1`, the Potency result is “inactive”. In the case of `Clc1ccc(C(c2ccc(Cl)cc2)C(Cl)Cl)cc1`, the Potency entry is “inactive”. As to `O=NN1CCOCC1`, the Potency result is “inactive”.

As to `N#CSCSC#N`, the Potency is 39.8 µM (active). As for `OC(Cc1ccccc1Cl)(Cn1cncn1)C1(Cl)CC1` (stereo not given), the “activity change” value was 4.33%. `Cc1cc(-c2ccc(N)c(C)c2)ccc1N`: the Potency result was “inactive”.

As for `CCc1ccccc1C`, the “activity change” value is -0.203%. Take `CC1(C)CC(=O)CC(C)(C)N1[O]`: the “activity change” value was 2.02%. Consider `O=C(O)CC(O)(CC(=O)O)C(=O)O`, for which the Potency result was “inactive”. In the case of `COC(=O)c1ccc(CBr)cc1`, the “activity change” value is -1.14%. Still for that read-out and setting: under `BrCC(Br)c1ccccc1` (stereo not given) stands -0.703%. With `O=P1(N(CCCl)CCCl)NCCCO1` (stereo not given), the Potency result is “inactive”.

Take `COC(=O)c1ccccc1CS(=O)(=O)NC(=O)Nc1nc(OC)cc(OC)n1`: the “activity change” value is 0.261%. For `CNC(=O)Oc1cccc2ccccc12`, the Potency result was “inactive”. Still for that read-out and setting: under `CC(C)(C#N)N=NC(C)(C)C#N` stands “inactive”.

For `COC(=O)[C@@H](N)CCCN/C(N)=N/[N+](=O)[O-]`, the “activity change” value was -1.29% [at 26.4 µM, stronger effect = higher value]. As to `CC(C)c1ccc(NC(=O)N(C)C)cc1`, the “activity change” value is -1.58%. Same read-out and setting: the figure for `CC(C)OS(C)(=O)=O` is -0.489%.
